What all share (test): cross-link between two proteins; cross-linking mass spectrometry
Assay [1] deals with Heterogeneous nuclear ribonucleoproteins C1/C2 (UniProt P07910).
A further assay has as its target NHP2-like protein 1 (UniProt P55769).
Assay [2] deals with Ubiquitin carboxyl-terminal hydrolase 39 (UniProt Q53GS9).
Assay [3] concerns the target Serine/arginine-rich splicing factor 1 (UniProt Q07955).

Sequence of NHP2-like protein 1 (P55769 whole entry): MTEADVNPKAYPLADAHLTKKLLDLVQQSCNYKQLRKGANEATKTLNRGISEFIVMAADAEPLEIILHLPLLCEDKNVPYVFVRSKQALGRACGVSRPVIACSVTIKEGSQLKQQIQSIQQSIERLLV
Sequence of Heterogeneous nuclear ribonucleoproteins C1/C2 (P07910 whole entry): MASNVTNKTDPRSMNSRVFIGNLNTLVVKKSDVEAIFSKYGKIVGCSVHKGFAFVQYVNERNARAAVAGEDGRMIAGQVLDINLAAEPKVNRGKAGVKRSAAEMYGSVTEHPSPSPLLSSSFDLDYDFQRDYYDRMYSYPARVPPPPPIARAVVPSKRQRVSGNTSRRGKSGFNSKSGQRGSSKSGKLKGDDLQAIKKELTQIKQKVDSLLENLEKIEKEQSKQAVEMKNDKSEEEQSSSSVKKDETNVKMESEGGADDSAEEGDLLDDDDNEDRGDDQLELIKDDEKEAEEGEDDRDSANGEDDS
Sequence of Serine/arginine-rich splicing factor 1 (Q07955 whole entry): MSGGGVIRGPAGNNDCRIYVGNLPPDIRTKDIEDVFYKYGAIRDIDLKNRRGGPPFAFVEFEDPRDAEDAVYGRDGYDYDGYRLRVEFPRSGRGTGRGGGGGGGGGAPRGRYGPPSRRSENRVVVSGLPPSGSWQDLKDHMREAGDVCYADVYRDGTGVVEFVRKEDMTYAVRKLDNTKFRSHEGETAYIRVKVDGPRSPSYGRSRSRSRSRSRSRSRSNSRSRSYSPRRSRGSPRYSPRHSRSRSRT
Sequence of Ubiquitin carboxyl-terminal hydrolase 39 (Q53GS9 whole entry): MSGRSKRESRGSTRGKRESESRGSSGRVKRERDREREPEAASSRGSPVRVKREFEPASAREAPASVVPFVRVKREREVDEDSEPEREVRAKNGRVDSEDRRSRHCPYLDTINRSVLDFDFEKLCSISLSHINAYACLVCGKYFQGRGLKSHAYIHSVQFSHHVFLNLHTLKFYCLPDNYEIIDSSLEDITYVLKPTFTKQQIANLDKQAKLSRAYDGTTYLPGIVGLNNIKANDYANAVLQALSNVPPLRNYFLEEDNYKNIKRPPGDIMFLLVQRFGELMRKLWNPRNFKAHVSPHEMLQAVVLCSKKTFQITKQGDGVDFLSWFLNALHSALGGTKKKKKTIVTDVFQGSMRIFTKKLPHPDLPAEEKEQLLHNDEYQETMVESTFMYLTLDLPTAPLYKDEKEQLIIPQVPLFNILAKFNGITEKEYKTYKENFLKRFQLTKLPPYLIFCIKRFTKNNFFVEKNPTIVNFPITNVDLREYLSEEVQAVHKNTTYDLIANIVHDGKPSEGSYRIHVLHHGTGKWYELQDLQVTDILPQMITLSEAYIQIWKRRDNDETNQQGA

On to “Survival of motor neuron-related-splicing factor 30, O75940”, for which the “listed as a hit” value in assay [1] is on record as “yes”. For Pre-mRNA-processing factor 6, O94906, the “listed as a hit” value (in the assay with NHP2-like protein 1; in assay [2]) was “yes” each time. Turning to “Probable ATP-dependent RNA helicase DDX5, P17844”, in assay [3], the “listed as a hit” value is given as “yes”.

Values taken from article PMC11208138.
